Results filed as inconclusive are left out. Active and inactive are the calls of the source. Unless noted, calls come from the whole dose curve.
Assays:
[1] = biological target: Estrogen receptor (Homo sapiens) (UniProt P03372); test: qHTS assay for small molecule antagonists of estrogen receptor alpha signaling (AID 588513; active = well fitted curve in the direction sought with a large enough effect in the signal ratio, with a control signal flat, not every such curve was filed as active; the % refers to the signal ratio; note: % is set by controls: 0 for no effect and ±100 for the full control effect)
How it was run: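 Antagonist mode: inhibition of 0.5 nM 17-beta-estradiol-driven beta-lactamase reporter in HEK 293 ER-alpha-UAS-bla cells, 18 h at 37C, CCF4 readout after 2 h at RT. Normalised to estradiol and DMSO; titration fitted to Hill.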

[2] = biological target: Estrogen receptor (Homo sapiens) (UniProt P03372); test: qHTS assay for small molecule agonists of estrogen receptor alpha signaling (AID 588514);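 note: 0% = vehicle only and 100% = reference agonist; nearly all actives have a fitted effect of over 70% in size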
How it was run: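 Cells were plated at 5000/well, incubated 4 hrs at 37 C, dosed with compound titration series, incubated 18 hrs at 37 C, loaded with CCF4 dye for 2 hrs at RT, then fluorescence was read.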

[3] = qHTS assay for small molecule antagonists of peroxisome proliferator-activated receptor delta signaling (AID 588535); settings: HEK293T PPARd-UAS-bla, beta-lactamase FRET ratio, 18 h; 460 nm channel;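 note: cells co-treated with a PPAR-delta agonist as stimulator during compound exposure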
How it was run: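 HEK293T PPAR-delta-UAS-bla cells, 4000/well, 2% charcoal/dextran FBS; 5 h 37 C; cpd titration; 18 h 37 C; CCF4 2 h RT; FI 460/530 nm; Hill fit → IC50, efficacy.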

[4] = biological target: Vitamin D3 receptor (Homo sapiens) (UniProt P11473); test: qHTS assay for small molecule antagonists of vitamin D receptor signaling (AID 588541);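 note: receptor activated by calcitriol during compound treatment; series mostly up to about 77 µM; % is set by controls: 0 for no effect and ±100 for the full control effect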
How it was run: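 Antagonist-mode beta-lactamase reporter assay: HEK293T VDR-UAS-bla cells were exposed to titrated compound alongside 1-alpha,25-dihydroxyvitamin D3 at 3 nM final for 16 h. Values were normalized to the 50 nM agonist control and DMSO basal, with IC50 and efficacy from Hill equation fits.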

[5] = biological target: Vitamin D3 receptor (Homo sapiens) (UniProt P11473); test: qHTS assay for small molecule agonists of vitamin D receptor signaling (AID 588543);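 note: 0% = DMSO basal and 100% = reference agonist control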
How it was run: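 Agonist-mode beta-lactamase reporter: HEK293T VDR-UAS-bla cells in charcoal-stripped 2% FBS, compound series 16 h 37 C, CCF4 2 h RT. EC50 from Hill fit, scaled against DMSO and 50 nM calcitriol control.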

[6] = qHTS assay for small molecule agonists of retinoid X receptor alpha signaling (AID 588544); settings: HEK293T RXRa-UAS-bla, beta-lactamase reporter, 18 h; 530 nm emission;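 for activation: 0% = DMSO basal wells and 100% = reference agonist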
[7] = biological target: Retinoic acid receptor RXR-alpha (Homo sapiens) (UniProt P19793); test: as above
[8] = biological target: Thyroid hormone receptor beta (Homo sapiens) (UniProt P10828); test: qHTS assay for small molecule agonists of thyroid hormone receptor beta signaling (AID 588545);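 note: 0% = DMSO only and 100% = 10 nM T3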
How it was run: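 Beta-lactamase reporter activity under TR response element control is measured in HEK 293 cells after 18 hrs compound exposure. Signal is ratiometric CCF4 fluorescence, 460/530 nm.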

[9] = qHTS assay for small molecule antagonists of retinoid X receptor alpha signaling (AID 588546; active = well fitted inhibition curve with a large enough effect in the signal ratio, with a control signal flat, not every such curve was filed as active; the % refers to the signal ratio;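 note: cells stimulated with 9-cis-retinoic acid as agonist; % is set by controls: 0 for no effect and ±100 for the full control effect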); settings: HEK293T RXRa-UAS-bla, beta-lactamase ratio, antagonist mode; measured here: W530 green channel, cytotoxicity proxy
How it was run: (§1)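 Beta-lactamase reporter inhibition, read as CCF4 fluorescence ratio (ex 405, em 460/530 nm) after 2 h at RT. HEK293T UAS-bla cells, 2500/well, were stimulated with 9-cis-RA at 500 or 100 nM final alongside test compound for 18 h at 37 C.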

[10] = biological target: Retinoic acid receptor RXR-alpha (Homo sapiens) (UniProt P19793); test: as above; settings: HEK293T RXRa-UAS-bla, beta-lactamase ratio, antagonist mode
How it was run: as §1

[11] = biological target: Thyroid hormone receptor beta (Homo sapiens) (UniProt P10828); test: qHTS assay for small molecule antagonists of thyroid hormone receptor beta signaling (AID 588547; active = well fitted inhibition curve with a large enough effect in the signal ratio, with a control signal flat, not every such curve was filed as active; the % refers to the signal ratio;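 note: cells stimulated with 0.4 nM T3 agonist during compound exposure; series mostly up to about 77 µM; % is set by controls: 0 for no effect and ±100 for the full control effect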); settings: TR-UAS-bla HEK293, beta-lactamase ratio, antagonist mode, 18 h
How it was run: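 Inhibition of T3-driven (0.4nM final) beta-lactamase reporter activity was measured over 0.59 nM to 92 uM compound after 18 h at 37 C. The cells were GripTite HEK293 TR-UAS-bla in charcoal/dextran-stripped serum, with CCF4 ratio read-out and IC50 from Hill fits.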

[12] = qHTS assay for small molecule activators of the nuclear factor-kappa B (NF-kB) signaling pathway (AID 651749; active = well fitted activation curve with a large enough effect in the signal ratio; the % refers to the signal ratio; note: series mostly up to about 77 µM; % of control where 0% means no effect); settings: NF-kB-bla ME-180 cells, beta-lactamase FRET ratio, 16 h; activation: stronger effect = higher value
How it was run: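 Readout: beta-lactamase reporter driven by an NF-kB response element, detected fluorescently as loss of FRET. Cells were the ME-180 line, treated 16 hr at 37C with pin-transferred compound.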

[13] = qHTS assay for environmental chemicals that activate the Aryl hydrocarbon Receptor (AhR) signaling pathway (AID 651777; active = well fitted curve in the direction sought with a large enough effect; an effect the other way counts as inactive or inconclusive; note: % of control where 0% means no effect; nearly all actives have a fitted effect of over 15% in size); settings: 1A2-DRE human hepatoma cells, luciferase, 24 h; activation: stronger effect = higher value
How it was run: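 Stable CYP1A2 promoter/DRE-luciferase human hepatoma line treated 24 hr; One-Glo luminescence, 30 min RT.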

[14] = biological target: Peroxisome proliferator-activated receptor alpha (Homo sapiens) (UniProt Q07869); test: qHTS assay for small molecule agonists of the peroxisome proliferator-activated receptor alpha (PPARalpha) signaling pathway (AID 651778; active = well fitted curve in the direction sought with a large enough effect; an effect the other way counts as inactive or inconclusive; note: % of control where 0% means no effect); settings: PathHunter PPARalpha complementation, chemiluminescence, 6 h; max response: stronger effect = higher value
How it was run: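 Chemiluminescence from complemented enzyme reported PPARalpha activation in cells after 6 hr of compound treatment at 37 C. The detection reagent was incubated for 60 min at room temperature, and compounds were scored as agonists.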

[15] = qHTS assay for small molecule agonists of the antioxidant response element (ARE) signaling pathway measured by Nrf2-dependant transcriptional activity (AID 720636; active = well fitted curve in the direction sought with a large enough effect in the repeat runs; an effect the other way counts as inactive or inconclusive;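 note: HepG2 cells with an ARE-driven luciferase reporter; % of control where 0% means no effect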)
How it was run: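 Reporter gene assay, HepG2 ARE-luc: 16 hr compound, 37 C, 5% CO2; read-out luciferase luminescence.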

[16] = qHTS assay for cell viability of HEK293 cells (AID 743288; active = well fitted curve in the direction sought with a large enough effect; an effect the other way counts as inactive or inconclusive; note: % is set by controls: 0 for no effect and ±100 for the full control effect; nearly all actives have a fitted effect of over 50% in size); settings: ATP luminescence (CellTiter-Glo), 18 h; max response: stronger effect = lower value
How it was run: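 Total intracellular ATP, measured with a luciferase-coupled reagent, indicates the number of viable HEK293 cells. Exposure to test chemicals lasts 18 h at 37 C in 1,536-well format at 2,000 cells/well.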

[17] = qHTS assay for cell viability of the p53RE-bla HCT-116 cell line (AID 743292; active = well fitted curve in the direction sought with a large enough effect; an effect the other way counts as inactive or inconclusive; note: % is set by controls: 0 for no effect and ±100 for the full control effect; nearly all actives have a fitted effect of over 55% in size)
How it was run: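 Readout: CellTiter-Glo luminescence after 30 min RT. Treatment: compounds in DMSO, 16 h, 37 C. Cells: CellSensor p53RE-bla HCT-116, 4,000/well, preincubated 5 h.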

[18] = biological target: Nuclear receptor subfamily 1 group I member 2 (Rattus norvegicus) (UniProt Q9R1A7); test: qHTS assay for small molecule activators of the rat pregnane X receptor (rPXR) signaling pathway (AID 651751; call rule not given here; note: 0% is about no effect); settings: rPXR reporter cells, luciferase (One-Glo), 24 h
[19] = qHTS assay for small molecule activators of the human pregnane X receptor (PXR) signaling pathway (AID 720659; call rule not given here; note: 0% is about no effect)
[20] = qHTS assay for small molecule agonists of the antioxidant response element (ARE) signaling pathway measured by Nrf2-dependant transcriptional activity - cell viability counter screen (AID 720653; active = well fitted curve in the direction sought with a large enough effect in the repeat runs; an effect the other way counts as inactive or inconclusive; note: % is set by controls: 0 for no effect and ±100 for the full control effect); settings: ARE-bla HepG2 viability, CellTiter-Glo ATP luminescence, 16 h; max response: stronger effect = lower value
How it was run: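 Cytotoxicity counter screen: intracellular ATP quantified by CellTiter-Glo luminescence in the same ARE-bla HepG2 plates, after 16 h compound exposure and a 2 h beta-lactamase substrate step.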

Sequence of Thyroid hormone receptor beta (Homo sapiens) (P10828 whole entry, looked up): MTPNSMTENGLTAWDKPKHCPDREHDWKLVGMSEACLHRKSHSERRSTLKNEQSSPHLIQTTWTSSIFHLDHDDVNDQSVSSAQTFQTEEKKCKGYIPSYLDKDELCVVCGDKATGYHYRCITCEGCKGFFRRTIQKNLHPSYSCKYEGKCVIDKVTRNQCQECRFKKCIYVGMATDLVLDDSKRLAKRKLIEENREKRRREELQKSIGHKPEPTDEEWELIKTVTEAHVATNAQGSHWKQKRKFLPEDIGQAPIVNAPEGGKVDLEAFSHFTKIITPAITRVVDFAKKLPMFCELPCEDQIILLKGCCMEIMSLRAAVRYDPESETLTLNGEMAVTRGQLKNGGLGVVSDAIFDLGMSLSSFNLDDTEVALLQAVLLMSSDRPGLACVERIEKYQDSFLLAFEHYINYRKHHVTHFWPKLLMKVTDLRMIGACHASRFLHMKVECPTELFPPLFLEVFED
Sequence of Vitamin D3 receptor (Homo sapiens) (P11473 whole entry, looked up): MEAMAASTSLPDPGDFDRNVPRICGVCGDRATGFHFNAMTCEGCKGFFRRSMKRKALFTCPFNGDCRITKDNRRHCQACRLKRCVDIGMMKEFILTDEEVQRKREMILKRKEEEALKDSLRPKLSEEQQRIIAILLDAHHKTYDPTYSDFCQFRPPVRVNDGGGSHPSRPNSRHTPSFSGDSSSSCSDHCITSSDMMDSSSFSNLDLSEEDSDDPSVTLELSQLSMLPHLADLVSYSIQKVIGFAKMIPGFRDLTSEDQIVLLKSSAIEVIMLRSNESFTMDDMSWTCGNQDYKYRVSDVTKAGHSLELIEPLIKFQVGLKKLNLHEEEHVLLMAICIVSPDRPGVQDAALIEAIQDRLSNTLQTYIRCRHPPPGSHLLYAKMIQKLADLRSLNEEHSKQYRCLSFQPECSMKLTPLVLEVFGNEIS
Sequence of Nuclear receptor subfamily 1 group I member 2 (Rattus norvegicus) (Q9R1A7 whole entry, looked up): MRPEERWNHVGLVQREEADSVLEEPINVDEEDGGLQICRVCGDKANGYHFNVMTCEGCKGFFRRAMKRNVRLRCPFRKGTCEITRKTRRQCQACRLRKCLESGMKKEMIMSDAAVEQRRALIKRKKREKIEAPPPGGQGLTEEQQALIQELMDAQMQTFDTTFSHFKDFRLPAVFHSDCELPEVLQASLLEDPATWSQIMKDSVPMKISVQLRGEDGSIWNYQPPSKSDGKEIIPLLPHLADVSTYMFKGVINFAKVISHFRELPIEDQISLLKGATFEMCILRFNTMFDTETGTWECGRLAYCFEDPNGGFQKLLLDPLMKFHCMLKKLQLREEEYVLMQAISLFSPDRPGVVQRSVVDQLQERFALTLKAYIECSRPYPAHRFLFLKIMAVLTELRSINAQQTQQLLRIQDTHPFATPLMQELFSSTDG
Sequence of Peroxisome proliferator-activated receptor alpha (Homo sapiens) (Q07869 whole entry, looked up): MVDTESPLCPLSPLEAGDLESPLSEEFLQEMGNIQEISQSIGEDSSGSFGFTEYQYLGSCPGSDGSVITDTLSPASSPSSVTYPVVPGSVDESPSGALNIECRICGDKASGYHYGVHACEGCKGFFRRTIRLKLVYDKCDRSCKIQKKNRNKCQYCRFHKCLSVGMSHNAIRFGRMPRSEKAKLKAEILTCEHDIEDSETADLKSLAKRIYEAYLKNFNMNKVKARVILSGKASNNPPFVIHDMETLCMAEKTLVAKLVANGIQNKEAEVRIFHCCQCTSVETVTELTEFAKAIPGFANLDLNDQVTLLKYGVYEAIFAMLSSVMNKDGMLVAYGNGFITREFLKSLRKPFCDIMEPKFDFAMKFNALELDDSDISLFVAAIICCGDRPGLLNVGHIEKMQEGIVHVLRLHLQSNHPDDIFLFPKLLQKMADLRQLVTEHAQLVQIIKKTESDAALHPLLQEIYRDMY
Sequence of Estrogen receptor (Homo sapiens) (P03372 whole entry, looked up): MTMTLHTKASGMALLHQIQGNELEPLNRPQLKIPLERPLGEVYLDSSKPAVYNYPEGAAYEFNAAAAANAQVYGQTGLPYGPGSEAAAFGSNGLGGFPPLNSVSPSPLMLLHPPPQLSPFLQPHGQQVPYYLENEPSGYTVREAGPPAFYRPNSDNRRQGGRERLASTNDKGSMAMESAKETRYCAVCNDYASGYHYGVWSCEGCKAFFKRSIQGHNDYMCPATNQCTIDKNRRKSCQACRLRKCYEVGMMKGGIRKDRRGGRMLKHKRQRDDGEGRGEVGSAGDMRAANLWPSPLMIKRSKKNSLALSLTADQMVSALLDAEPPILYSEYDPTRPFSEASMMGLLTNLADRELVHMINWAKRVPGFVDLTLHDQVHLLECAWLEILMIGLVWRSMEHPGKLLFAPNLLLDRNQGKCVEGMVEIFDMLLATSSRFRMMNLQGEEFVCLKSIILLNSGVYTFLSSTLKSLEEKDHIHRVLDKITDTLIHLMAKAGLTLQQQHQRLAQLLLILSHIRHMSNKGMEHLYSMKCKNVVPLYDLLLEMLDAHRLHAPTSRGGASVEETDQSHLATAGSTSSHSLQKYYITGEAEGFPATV
Sequence of Retinoic acid receptor RXR-alpha (Homo sapiens) (P19793 whole entry, looked up): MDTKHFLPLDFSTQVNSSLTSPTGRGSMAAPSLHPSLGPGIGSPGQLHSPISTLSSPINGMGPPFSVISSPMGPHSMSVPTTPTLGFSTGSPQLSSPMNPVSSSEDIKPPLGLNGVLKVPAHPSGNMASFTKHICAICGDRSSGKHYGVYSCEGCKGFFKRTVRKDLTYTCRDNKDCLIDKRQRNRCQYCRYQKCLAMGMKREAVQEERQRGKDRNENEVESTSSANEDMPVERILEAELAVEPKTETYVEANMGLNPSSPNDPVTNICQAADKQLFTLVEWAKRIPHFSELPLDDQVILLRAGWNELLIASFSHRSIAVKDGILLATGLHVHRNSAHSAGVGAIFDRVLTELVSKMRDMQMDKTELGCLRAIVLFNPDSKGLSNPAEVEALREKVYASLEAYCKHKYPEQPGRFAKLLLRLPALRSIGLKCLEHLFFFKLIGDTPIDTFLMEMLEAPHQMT

Row | SMILES | Potency [1] | Potency [2] | max response [3] [%] | Potency [4] | outcome [5] | max response [6] [%] | Potency [7] | Potency [8] | max response [9] [%] | max response [10] | activity change % (negative = inhibition) [11] | activation [12] | activation [13] | max response [14] | Potency [15] | max response [16] | Potency [17] | max response [18] | outcome [19] | max response [20]
1 | C/C=C/C=C/CCCCCCCO | inactive | inactive | 19.3 | inactive | inactive | 11.1 | inactive | inactive | 19.5 | -19.2% (inactive) | -0.935% (inactive) | -0.666% (inactive) | -1.79% (inactive) | 0.881% (inactive) | inactive | -6.91% (inactive) | inactive | -0.307% (inactive) | inactive | –
2 | CCCCOC(=O)/C=C\C(=O)OCCCC | inactive | inactive | – | inactive | – | -15 | inactive | inactive | -0.0728 | 8.44% (inactive) | 17.7% (inactive) | 0.89% (inactive) | 0.228% (inactive) | -0.617% (inactive) | inactive | -1.23% (inactive) | inactive | 0.138% (inactive) | inactive | 14% (inactive)
3 | CC(C)O.CC(C)O.CC(C)O.CC(C)O.[Ti] | inactive | inactive | -8.01 | inactive | inactive | -22.2 | inactive | inactive | -4.69 | 1.54% (inactive) | -6.47% (inactive) | -1.08% (inactive) | 0.139% (inactive) | -0.904% (inactive) | inactive | -10.9% (inactive) | inactive | -0.917% (inactive) | inactive | -1.55% (inactive)
4 | Nc1nc(N)nc(-c2ccccc2)n1 | inactive | inactive | 20.7 | – | – | -9.5 | inactive | inactive | -13.3 | -4.65% (inactive) | 13.3% (inactive) | 0.267% (inactive) | 5.62% (inactive) | 0.149% (inactive) | – | -4.29% (inactive) | inactive | 2.49% (inactive) | inactive | -8.33% (inactive)
